Abeta yeast res: restores growth of yeast expressing A-beta42 peptide | yeast expressing A-beta42, growth rescue, OD600, 48 h; response scale: 0% DMSO, 100% iron-clioquinol control | Potency, µM (doses to about 46.1 µM), actives largely listed as activators | 410,000 compounds, 0.063% hits | AID 1347071; note: nearly all actives have a fitted effect of over 55% in size
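Yeast A-beta toxicity model in growth medium with pinned compounds, 48 h at 30 C; growth read as absorbance at 600 nm. Normalized to FeCl3/clioquinol equimolar mix (positive) and DMSO (negative).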
TDP43 rescue: TDP-43 toxicity inhibition in yeast | AID 652104 | TDP-43 expressing yeast growth rescue, BacTiter-Glo, 24 h | Potency, µM (doses to about 46.1 µM), for the others: top-dose growth rescue (activation), most hits filed as activators | 410,000 compounds, 1.8% hits; note: % of control where 0% means no effect; nearly all actives have a fitted effect of over 50% in size
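Readout is BacTiter-Glo luminescence of cell growth, so inhibitors register as activators. TDP-43-expressing yeast at OD600=0.02 in galactose medium, after raffinose pregrowth to mid-log, were incubated with compound for 24 hr at 30 deg C.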
FUS suppressor: suppressors of FUS proteinopathy in yeast. S. cerevisiae FUS-expressing, growth rescue, OD600, 24 h. Potency, µM (series often up to 76.6 µM), hits mostly activators. 390,000 compounds, 0.24% hits;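 note: plate controls were DMSO vehicle for no effect and reference control for full effect; nearly all actives have a fitted effect of over 55% in size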
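Quantitative HTS measuring growth restoration of FUS-toxic yeast. Galactose-induced cells (OD 0.005) were exposed 24hr at 30C to compounds at several concentrations, then absorbance at 600 nm was recorded.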
aSyn rescue: rescues yeast growth from alpha-synuclein toxicity. Yeast expressing alpha-synuclein, growth rescue, BacTiter-Glo, 24 h. Potency, µM (highest dose often 46.1 µM), inactives show at the highest dose growth rescue (activation), actives largely listed as activators. 370,000 compounds, 0.14% hits; note: % of control where 0% means no effect; nearly all actives have a fitted effect of over 65% in size
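Screening used galactose-induced yeast with toxic alpha-synuclein levels, exposed to compound for 24 hr at 30 deg C. Cell growth, read with BacTiter-Glo luminescence, gave the measured signal.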
The depositor's hits bear a star; i = inactive; ? = inconclusive; . = not tested or not shown; [ ] = remark or other dose. Rows were chosen to be rich in hits. Some 2.1% of all compounds tested hit in one or more screens of this group. Calls come from the whole dose curve; as a rule, active = well fitted curve in the direction sought with a large enough effect; inconclusive = small, poorly fitted or top-dose-only effect, or another doubt; inactive = no such curve, though single readings can be large; an effect the other way counts as inactive or inconclusive. Potency is the fitted concentration of half-maximal effect.

SMILES	Abeta yeast res	TDP43 rescue	FUS suppressor	aSyn rescue
O=S(=O)(c1ccc(Cl)cc1)N1CCN=C1SCc1cccc(Cl)c1	i	5%	.	?
O=[N+]([O-])c1ccc(NCCCc2ccccc2)cc1	i	?	i	-4%
Cc1nc(-c2ccc(S(=O)(=O)N3CCN(c4cccc(C)c4C)CC3)cc2)co1	i	-7%	i	0%
COCCNC(=O)c1cnn2c(C(F)F)cc(-c3ccc(C)cc3)nc12	i	0%	i	0%
C=CCn1c(N)c(C(=O)Nc2cccc(C)c2)c2nc3ccccc3nc21	i	25µM*	i	8%
O=C(Nc1nccs1)c1ccc(-c2ccc(F)c(Cl)c2)o1	i	13µM*	i	-10%
COc1cc(OC)c(N(C)C(=O)c2cn(C3CCCC3)c(=O)c3c2c2ccccc2n3C)cc1Cl	i	20%	i	.
COc1ccc(CN2C(=O)[C@@H]3C(c4ccccc4Cl)=NO[C@@H]3C2=O)cc1	i	?	i	-5%
CCOC(=O)c1c(-c2ccccc2)nnn1-c1nc(OCC)nc(N2CCCCC2)n1	i	22µM*	i	-26%
COc1ccc(S(=O)(=O)NC(=O)C2(C)CCN2C(=O)C(C)(C)c2ccccc2)cc1 (stereo unspecified)	i	14µM*	i	7%
CCc1nc(C)cn1S(=O)(=O)c1ccc([N+](=O)[O-])cc1	i	3%	i	1%
COc1ccc(Oc2cccc(Cl)c2CNC(=O)CC(C)(C)CC(=O)O)cc1	i	-10%	i	8%
O=C(C[n+]1cc(-c2ccccc2)n2c1CCC2)Nc1nc(-c2ccccc2)cs1	i	16%	.	1%
N/C(=N\C(=S)Nc1ccc2c(c1)OCO2)c1ccccc1	?	20µM*	i	-12%
Fc1cc(F)cc(-c2c(-c3ccccc3)ncc3ccc(F)cc23)c1	i	35µM*	i	-16%
COC(=O)[C@]12C[C@H](CC(=O)NCC34CC5CC(CC(C5)C3)C4)C(=O)N(Cc3cccc4ccccc34)C1=C[C@H](C(C)C)O[C@@H]2C1CC1	.	.	i	.
O=C1CN(C(=O)c2ccc(Br)o2)C(c2ccccc2)c2cc(Cl)ccc2N1 (stereo unspecified)	i	2%	i	0%
Cn1ncc(Cl)c1C(=O)Nc1cccc(Cl)c1	i	7.1µM*	i	7%
Cc1ccc(NC(=O)COC(=O)CN2C(=O)C3CCCCC3C2=O)cc1C (stereo unspecified)	i	14%	i	-3%
Cc1ccc(C(=O)C=Cc2ccc3c(c2)OCO3)c(C)c1	i	?	i	8%
CCOC(=O)c1[nH]c2ccccc2c1NC(=O)c1cc(Cl)ccc1Cl	i	3%	i	.
Cc1ccc(C(=O)N2CCc3ccccc32)cc1	i	9%	i	-19%
O=c1c2sccc2nc(SCc2ccc([N+](=O)[O-])cc2)n1Cc1ccccn1	i	22µM*	.	3%
COc1cc(C(=O)OCC(=O)c2ccc(S(=O)(=O)N3CCCCC3)cc2)cc(OC)c1OC	i	5%	i	-1%
CC(C)CCNC(=O)c1ccc(C2SCC(=O)N2Cc2ccco2)cc1 (stereo unspecified)	i	21%	i	3%
SMILES	Abeta yeast res	TDP43 rescue	FUS suppressor	aSyn rescue
Clc1ccc2nc(-c3ccccc3)c(Cc3ccccc3)n2c1	i	0%	i	-22%
Cc1cc(C(=O)OCCN2C(=O)c3ccccc3C2=O)c2ccccc2n1	i	?	16µM*	?
CCOC(=O)c1cnc2c(C)cc(C)cc2c1Nc1ccc(OCc2ccccc2)cc1	i	1%	i	.
COc1ccc(CN2C(=O)c3cccnc3C2=O)cc1S(=O)(=O)NCc1ccco1	i	13%	i	1%
COc1ccc(Oc2c(Cl)cnn(C3c4ccccc4-c4ccccc43)c2=O)cc1	.	.	i	.
COc1cc(-c2cc3nc(NCCN(C)C)ccn3n2)cc(OC)c1OC	i	-3%	i	-1%
O=C(c1cc(-c2ccc(O)cc2)on1)N1CCc2ccccc2C1	i	14µM*	i	-8%
O=C(Nc1ccc(F)c(Cl)c1)C1Cc2c(-c3ccc(Cl)cc3)ccnc2O1 (stereo unspecified)	i	35µM*	?	?
C#CCOCCOCCOCCNc1nc(N2CCN(C(=O)CCCCCCCCCCNC(=O)[C@@H](CCSC)n3cc(CCO)nn3)CC2)nc(N2CCN(C(=O)CCCCCCCCCCNC(=O)[C@@H]([C@H](C)O)n3cc(C)nn3)CC2)n1	i	-5%	7.9µM*	-7%
COc1cccc(C(NC(C)=O)c2nc(-c3cccs3)cs2)c1 (stereo unspecified)	i	?	i	6%
O=C(CSc1cccc[n+]1[O-])c1cccs1	i	8%	i	5%
COC1=C(Nc2ccccc2)C(=O)c2ccccc2C1=O	i	13µM*	i	0%
Cc1ccccc1CSCCNC(=O)COc1ccc(Cl)cc1	i	11µM*	i	27%
Cc1ccc(-c2nc(C(=O)NC3CCCCCC3)no2)cc1	i	18µM*	i	-3%
O=C(NCCc1ccc(Cl)cc1)c1cnc2n(c1=O)CCS2	i	35µM*	i	11%
Cc1ccc(C)c(N2CCN(C(=O)c3ccc4nsnc4c3)CC2)c1	i	11µM*	i	4%
Cc1cccc(C(=O)O/N=C(\N)c2ccc(Br)cc2)c1	i	6.3µM*	i	-36%
CCn1c(/C=C/c2ccccc2)nc2ccccc2c1=O	i	35µM*	i	-1%
COc1ccccc1CN(C)CC(=O)Nc1cccc(S(=O)(=O)N2CCCCC2)c1	i	3.2µM*	i	1%
CC(=O)c1ccc(N2CCN(C(=O)c3ccc4ccccc4n3)CC2)cc1	i	9%	i	0%
Cc1cc(C)c(S(=O)(=O)NCc2cccs2)cc1C	i	13%	i	11%
CCOc1ccccc1-n1nnnc1SCC(=O)Nc1cc2oc3ccccc3c2cc1OC	i	-9%	i	2%
CCC(C)c1ccc(O)c(NC(=S)NC(=O)c2cccs2)c1 (stereo unspecified)	?	?	i	13µM*
COc1ccc2c(c1)CC[C@@H]1[C@@H]2CC[C@]2(C)[C@@H](C(=O)O)C[C@@H]12	i	20µM*	i	-17%
COC(=O)[C@@]12CCCN1[C@H](c1ccc(-c3ccc(Cl)c(Cl)c3)c(OC)c1)[C@H]1C(=O)N(C)C(=O)[C@H]12	i	?	35µM*	-7%
COc1ccc(-n2nc([N+](=O)[O-])c(=NCCc3ccccc3)n2O)cc1	i	13µM*	.	8%
C[C@H](NC(=O)N1CCn2c1nc1ccccc12)C(=O)NCc1ccc(F)cc1	i	13%	i	2%
O=S(=O)(/C=C/c1ccccc1)NCc1ccccc1Cl	i	11µM*	i	12%
COc1ccc(-n2cnc3scc(-c4ccccc4)c3c2=O)cc1	i	11µM*	i	-1%
CCOc1ccc(OCCCC(=O)O)cc1	i	13µM*	i	17%
